This note sets out measurements from PubChem BioAssay (NCI).

What all share (test): NCI-60 one-dose screen, 48 h (100 = growth as untreated, 0 = no growth, -100 = all killed)
Settings in all cases: 10 µM unless noted

Experiment [1] relates to HCT-15 colon.
For experiment [2], the system named is HT29 colon.
The subject of experiment [3] is SNB-75 CNS.
Experiment [4] concerns SNB-19 CNS.
The test system of experiment [5] is U251 CNS.
Experiment [6] has as its system PC-3 prostate.
The test system of experiment [7] is SK-MEL-5 melanoma.
Experiment [8] deals with UACC-62 melanoma.
For experiment [9], the system named is LOX IMVI melanoma.
For experiment [10], the system named is SK-MEL-28 melanoma.
Experiment [11] concerns SK-MEL-2 melanoma.
Experiment [12] deals with EKVX NSCLC.
In experiment [13] the test system is SN12C renal.
Experiment [14] deals with UO-31 renal.
Experiment [15] relates to TK-10 renal.
Experiment [16] concerns ACHN renal.
Experiment [17] concerns CAKI-1 renal.
Experiment [18] relates to A498 renal.
Experiment [19] has as its system CCRF-CEM leukemia.
In experiment [20] the test system is MOLT-4 leukemia.

Molecules are shown by their SMILES. This is part of a sample that, as a whole, favours compounds with a hit. Of some 83,000 tested, about 20% had one in any assay.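 Activity criterion: percent growth below 10, measured after cells in 96-well plates were exposed to a single compound concentration for 48 hours.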 Values without a mark were called inactive. Activity calls are given as the source filed them.

With `CCOc1cc(C2C(Cl)C(=O)N2n2cnnc2)ccc1O` (stereo not given), the growth in experiment [1] is 103%; in experiment [2] it was 96.9%; in experiment [3] it was 72.5%; in experiment [4], 102%; in [5], 98.5%; in experiment [6], 91.1%. The growth in [7] is 106%; in experiment [8] it was 95.5%; in experiment [9] it was 101%; in [10] it was 105%; in [11], 100%; in experiment [12], 109%. For the same compound, the growth was 98.6% in [13]; 86% in experiment [14]; 99.1% in experiment [15]; 96.7% in [16]; 85.3% in experiment [17]; 101% in experiment [18]. In addition, the growth in [19] is 93.6%; in experiment [20], 100%.

Regarding `CC(C)(O)c1cccc(F)c1`, the growth in experiment [1] is 99.2%; in [2] it was 108%; in experiment [3], 92.3%; in experiment [4], 97.6%; in [5], 106%; in [6], 99.9%. The growth is 103% in experiment [7]; 88.7% in experiment [8]; 97.7% in experiment [9]; 101% in experiment [10]; 124% in experiment [11]; 92% in experiment [12]. For the same compound, the growth is 94.7% in [13]; 88.7% in experiment [14]; 109% in [15]; 99.1% in [16]; 101% in [17]; 97% in experiment [18]. For the same compound, the growth in experiment [19] was -41.6% (active); in experiment [20], 107%.

With `CN1CCN(C(=O)[C@@]2(C)CC[C@]3(C)CC[C@]4(C)C(=CC[C@@H]5[C@@]6(C)C/C(=C/c7ccncc7)C(=O)C(C)(C)[C@@H]6CC[C@]54C)[C@@H]3C2)CC1`, the growth was 30.2% in experiment [1]; 10.9% in experiment [2]; 62.7% in experiment [3]; 62.7% in [4]; 32.6% in [5]; 23.8% in experiment [6]. In addition, the growth in experiment [7] was 39.3%; in [8], 37.8%; in [9] it was 28.5%; in experiment [10], 48.7%; in [11], 85.1%; in experiment [12] it was 62.7%. Moreover, the growth in [13] was 46.2%; in [14] it was 44.3%; in experiment [15], 75.5%; in experiment [16], 67.4%; in [17], 46.3%; in [18], 79.9%. The figures for the growth in experiment [19] and in experiment [20] were 6.69% (active) and 2.16% (active), respectively.

On to `N#Cc1c(N)n2c(nc1=Nc1ccc(Cl)cc1)sc1cc(Cl)ccc12`, for which the growth in experiment [1] was 96.2%; in [2], 33.4%; in experiment [3] it was 21.1%; in [4], 75.5%; in experiment [5] it was 71%; in [6], 62.5%. For the same compound, the growth was 61.1% in experiment [7]; 63.4% in [8]; 79.7% in experiment [9]; 57.6% in experiment [10]; 69.8% in experiment [11]; 62.3% in experiment [12]. Further, the growth in experiment [13] was 88.4%; in experiment [14], 61.3%; in experiment [15] it was 108%; in experiment [16], 91.3%; in experiment [17], 75.5%; in experiment [18], 91.1%. Also, the growth is 92% in experiment [19] and 27.8% in experiment [20].

On to `COC(=O)/C(=C\c1ccc(OC)cc1)C(=O)N1c2ccccc2Sc2ccccc21`, for which the growth is 24% in [1]; 15.3% in experiment [2]; 2.37% (active) in experiment [3]; 66.9% in experiment [4]; 50.3% in [5]; 53% in experiment [6]. Moreover, the growth was 41.5% in experiment [7]; 19.5% in [8]; 50.6% in [9]; 50.9% in [10]; 35.5% in experiment [11]; 59.3% in experiment [12]. Also, the growth is 71.1% in experiment [13]; 52.6% in experiment [14]; 92.9% in experiment [15]; 58.3% in experiment [16]; 29.4% in experiment [17]; 7.6% (active) in [18]. Besides, the growth in experiment [19] was 43.1%; in [20], 34.5%.

As for `COc1ccc(/C(C)=C(\c2ccc(Cl)cc2)c2ccc(OCCCN(C)C)cc2)cc1F`, the growth in experiment [1] is 7.7% (active); in experiment [2], 3.41% (active); in [3] it was 70.6%; in experiment [4], 67%; in experiment [5] it was 38.5%; in experiment [6], 59.2%. Also, the growth in experiment [7] is 84.1%; in experiment [8], 45.7%; in experiment [9], -74.1% (active); in experiment [10], 37.8%; in [11], 97.2%; in [12] it was 85.4%. Moreover, the growth in experiment [13] is 76%; in experiment [14], 54.2%; in [15] it was 78.6%; in [16] it was 76.7%; in experiment [17], 57.3%; in [18] it was 80.1%. For the same compound, the growth was 48.2% in experiment [19] and 43.1% in experiment [20].

As for `COc1cc2nc(Nc3ccc(F)cc3)nc(N)c2cc1OC`, the growth in [1] was 94.7%; in [2] it was 81%; in [3] it was 103%; in experiment [4], 92.6%; in experiment [5], 94%; in experiment [6] it was 84.1%. The growth in [7] is 90.5%; in experiment [8] it was 94%; in experiment [9], 101%; in experiment [10], 105%; in [11], 91%; in experiment [12] it was 106%. The growth in [13] was 92%; in experiment [14], 76.1%; in experiment [15] it was 95.2%; in experiment [16] it was 101%; in experiment [17] it was 102%; in experiment [18], 63.6%. Besides, the growth in [19] is 81.4%; in [20], 65.3%.

In the case of `C#CC[C@H](N)C(=O)O`, the growth in experiment [1] is 100% [20 µM]; in experiment [2], 98.7% [20 µM]; in [3], 68% [20 µM]; in [4] it was 93.1% [20 µM]; in experiment [5], 100% [20 µM]; in [6], 102% [20 µM]. Besides, the growth in experiment [7] was 102% [20 µM]; in experiment [8] it was 95.4% [20 µM]; in experiment [9], 94.7% [20 µM]; in experiment [10], 110% [20 µM]; in experiment [11], 110% [20 µM]; in [12] it was 106% [20 µM]. The growth in experiment [13] was 98.2% [20 µM]; in experiment [14], 86.1% [20 µM]; in experiment [15] it was 87.7% [20 µM]; in [16], 107% [20 µM]; in [17], 91.1% [20 µM]; in experiment [18] it was 105% [20 µM]. In addition, the growth in experiment [19] is 98.6% [20 µM]; in [20] it was 102% [20 µM].
